# Records with an inconclusive call do not appear. Active and inactive are the calls of the source. Unless noted, the call rests on the fitted dose curve; in most records, active means well fitted curve in the direction sought with a large enough effect; inconclusive means small, poorly fitted or top-dose-only effect, or another doubt; inactive means no such curve, though single readings can be large; an effect the other way counts as inactive or inconclusive.
# How the values were obtained:
# [1] = Primary qHTS for inhibitors of nuclear receptor binding SET domain protein 2 (NSD2) in an isogenic RCH-ACV NSD2 p.E1099K mutant (9B) (AID 1645876); further: potency means the concentration at half of the fitted maximal effect; nearly all actives have a fitted effect of over 70% in size
# [2] = Primary qHTS for inhibitors of nuclear receptor binding SET domain protein 2 (NSD2) in an RCH-ACV wild type WT cells (2C) (AID 1645877); further: potency means the concentration at half of the fitted maximal effect; nearly all actives have a fitted effect of over 70% in size
# [3] = molecular target: Glutathione peroxidase 1 (Homo sapiens) (UniProt P07203); assay: Primary qHTS Assay for Inhibitors of Recombinant Selenoprotein Glutathione Peroxidase 1 (GPX1) (AID 1845191); further: nearly all actives have a fitted effect of over 65% in size
# Summary of the method: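 Recombinant GPX1 (10 nM final) was preincubated with compound for 30 min at room temperature, then reacted with 1 mM GSH, 0.5 mM CHP, 0.5 mM NADPH and 100 nM glutathione reductase; NADPH fluorescence (340/450 nm) was read at 0 and 15 min.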
# [4] = molecular target: Phospholipid hydroperoxide glutathione peroxidase GPX4 (Homo sapiens) (UniProt P36969); assay: Primary qHTS Assay for Inhibitors of Recombinant Selenoprotein Glutathione Peroxidase 4 (GPX4) (AID 1845192); details: outcome: dose series up to 50 µM unless noted; further: on the % scale 0 is the no-effect control and ±100 the full control effect; nearly all actives have a fitted effect of over 65% in size
# Summary of the method: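 GR-coupled readout: 100 nM GR, 1 mM GSH, 0.5 mM NADPH; NADPH fluorescence (ex 340/em 450 nm) read at t=0 and after 15 min RT. GPX4 200 nM, preincubated 30 min with compound; substrate 0.5 mM CHP.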
# [5] = qHTS drug screen for cell cycle checkpoint inhibitors in PARPi-resistant BRCA-mutant ovarian cancer cell lines. (AID 1963452; calls by dose curve); details: PEO1/OlaR viability, CellTiter-Glo luminescence, 96 h, stronger effect = lower value
# Summary of the method: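 PEO1, PEO4 and PEO1/OlaR ovarian cancer cells, 600 per well, exposed 96 h at 37C to a dilution series. Viability read by CellTiter-Glo luminescence, normalized to DMSO and empty wells; activity summarized as Z-AUC.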
# [6] = qHTS assay to identify inhibitors of the type 1 interferon - major histocompatibility complex class I in skeletal muscle: Counter screen cell viability and HiBit confirmation (AID 1347412); details: iHSKM muscle cells + IFN-b, HiBiT or CellTiter-Glo, 24 h; Viability; at 45.9 µM (top of the series); further: on the % scale 0 is the no-effect control and ±100 the full control effect; nearly all actives have a fitted effect of over 60% in size
# Summary of the method: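 CRISPR HLA-B*08:01-HiBit immortalized human myoblasts (C25cl48) stimulated with 4 ng/ml IFN-beta and compounds (12-point 1:3, top 46 uM final) for 24 h at 37 C. Duplicate plates read by HiBit lytic luminescence or CellTiter Glo ATP.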
# Sequence of Glutathione peroxidase 1 (Homo sapiens) (P07203 whole entry, looked up): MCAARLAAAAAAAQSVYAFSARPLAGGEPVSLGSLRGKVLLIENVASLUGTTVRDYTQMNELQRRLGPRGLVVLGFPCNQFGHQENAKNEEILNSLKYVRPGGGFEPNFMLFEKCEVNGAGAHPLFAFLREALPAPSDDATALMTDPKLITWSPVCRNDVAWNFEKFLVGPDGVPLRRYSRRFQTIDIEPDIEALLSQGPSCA
# Sequence of Phospholipid hydroperoxide glutathione peroxidase GPX4 (Homo sapiens) (P36969 whole entry, looked up): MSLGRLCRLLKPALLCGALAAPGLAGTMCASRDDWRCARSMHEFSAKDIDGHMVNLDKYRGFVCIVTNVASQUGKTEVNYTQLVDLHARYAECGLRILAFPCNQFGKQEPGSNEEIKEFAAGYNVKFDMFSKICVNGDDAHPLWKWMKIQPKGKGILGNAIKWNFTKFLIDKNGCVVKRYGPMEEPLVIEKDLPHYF
smiles,measurement,setting,value
COc1cc(N2CCN(C)CC2)ccc1Nc1ncc2c(n1)N(C)c1ccccc1C(=O)N2C,Potency,[1],2.35 µM (active)
same,Potency,[2],2.35 µM (active)
same,Potency,[3],inactive
same,Potency,[4],inactive
same,Z-AUC,[5],-0.347 (inactive)
same,Z-AUC,[5]; measured here: PEO1 parental Z-AUC,0.0513
same,Z-AUC,[5]; measured here: PEO4 Z-AUC,-0.152
same,"activity change, negative = inhibition",[6],22.1% (inactive)

# Source: PubChem BioAssay (NCATS)
